Data taken from PubChem BioAssay AID1159580 (chemical genetic matrix, 2015).
Several values for one entry are separate records, joined by “and”; a condition that tells them apart may be missing. Identical values can stand only once. About 2,000 (36%) of roughly 5,500 compounds were called active. Not shown: some 18% with an inconclusive outcome. No stated cut-off is given here; in the data, active means normalized growth mostly below about 0.91 (no sharp cut-off); inconclusive means no clear call, values can overlap the other calls; inactive means mostly above about 0.92. The list shows a part of the results.

Test: chemical genetic growth profiling, strain panel (AID 1159580);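 further: tested at 20 µM; growth read once vehicle control cultures reached saturation at 30 °C; 1 = growth at the plate median or of vehicle wells; lower values mean less growth of the strain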
Settings: growth OD
[1] = S. cerevisiae deletion strains, locus YAL013W, strain DEP1, active compounds read low
[2] = S. cerevisiae deletion strains, locus YAL040C, strain CLN3, active compounds read low
[3] = S. cerevisiae deletion strains, locus YCL061C, strain MRC1 (second series), active compounds read low
[4] = S. cerevisiae deletion strains, locus YDR363W, strain ESC2, active compounds read low
[5] = S. cerevisiae deletion strains, locus YER002W, strain NOP16, active compounds read low
[6] = S. cerevisiae deletion strains, locus YGR229C, strain SMI1, active compounds read low
[7] = S. cerevisiae deletion strains, locus YMR307W, strain GAS1, active compounds read low
[8] = S. cerevisiae deletion strains, locus YNL175C, strain NOP13, active compounds read low
[9] = S. cerevisiae deletion strains, locus YNL197C, strain WHI3, active compounds read low
[10] = S. cerevisiae deletion strains, locus YNL224C, strain SQS1, active compounds read low
[11] = S. cerevisiae deletion strains, locus YOR083W, strain WHI5 (second series), active compounds read low
[12] = S. cerevisiae deletion strains, locus YPL241C, strain CIN2, active compounds read low
[13] = S. cerevisiae deletion strains, locus YMR263W, strain SAP30, active compounds read low
[14] = S. cerevisiae deletion strains, locus YPL055C, strain LGE1, active compounds read low

Measured: normalized growth

CNc1ncnc2c1ncn2[C@@H]1O[C@H](CO)[C@H](O)C1O (stereo not given in full)
inactive: [1] 1.02 | [2] 1 | [3] 0.993 | [4] 0.996 | [5] 0.978 | [6] 1.01 | [7] 1.01 | S. cerevisiae deletion strains, locus YNL153C, strain GIM3, active compounds read low 1.01 | [8] 0.996 | [9] 0.999 | [10] 1 | [11] 1 | [12] 1

Cc1ccccc1CNc1ncnc2c1ncn2C1OC(CO)C(O)C1O (stereo not given)
inactive: [1] 1.01 | [2] 0.997 | [3] 0.999 | [4] 1.03 | [5] 1.01 | [6] 1.02 | [13] 1 | [8] 1.01 | [9] 0.995 | [10] 1.01 | S. cerevisiae deletion strains, locus YNL322C, strain KRE1, active compounds read low 1.01 | [11] 1.01 | [14] 1.01

OC[C@H]1O[C@@H](n2cnc3c(NCc4ccco4)ncnc32)[C@H](O)[C@@H]1O
active: S. cerevisiae deletion strains, locus YOL012C, strain htz1 2.36 [resistant]
inactive: S. cerevisiae deletion strains, locus YBR021W, strain FUR4, active compounds read low 1.02 | S. cerevisiae deletion strains, locus YBR229C, strain ROT2, active compounds read low 1.01 | S. cerevisiae deletion strains, locus YCL029C, strain bik1, active compounds read low 1.01 | S. cerevisiae deletion strains, locus YDL035C, strain GPR1, active compounds read low 1.01 | S. cerevisiae deletion strains, locus YDL074C, strain BRE1, active compounds read low 1.05 | S. cerevisiae deletion strains, locus YDL101C, strain DUN1, active compounds read low 1.03 | S. cerevisiae deletion strains, locus YDL185W, strain tfp1, active compounds read low 1 | S. cerevisiae deletion strains, locus YDL192W, strain arf1, active compounds read low 1 | S. cerevisiae deletion strains, locus YDR101C, strain arx1, active compounds read low 1.02 | S. cerevisiae deletion strains, locus YDR150W, strain NUM1, active compounds read low 1.01 | S. cerevisiae deletion strains, locus YDR162C, strain NBP2, active compounds read low 1.02 | S. cerevisiae deletion strains, locus YDR318W, strain mcm21, active compounds read low 1 | S. cerevisiae deletion strains, locus YDR388W, active compounds read low 0.998 | S. cerevisiae deletion strains, locus YDR502C, strain sam2, active compounds read low 0.998 | S. cerevisiae deletion strains, locus YEL061C, strain CIN8, active compounds read low 1.01 | S. cerevisiae deletion strains, locus YER110C, active compounds read low 1 | S. cerevisiae deletion strains, locus YER155C, strain BEM2, active compounds read low 1.02 | S. cerevisiae deletion strains, locus YER167W, strain BCK2, active compounds read low 1 | S. cerevisiae deletion strains, locus YGL078C, strain dbp3, active compounds read low 0.999 | S. cerevisiae deletion strains, locus YGL086W, strain mad1, active compounds read low 1.02 | S. cerevisiae deletion strains, locus YGL248W, strain PDE1, active compounds read low 1.01 | S. cerevisiae deletion strains, locus YGR135W, strain pre9, active compounds read low 1 | [6] 1.02 | S. cerevisiae deletion strains, locus YGR252W, strain gcn5, active compounds read low 0.971 | S. cerevisiae deletion strains, locus YHR030C, strain SLT2, active compounds read low 1 and 1.06 | S. cerevisiae deletion strains, locus YHR079C, strain IRE1 (second series), active compounds read low 1.01 | S. cerevisiae deletion strains, locus YHR079C, strain IRE1, active compounds read low 1.04 | S. cerevisiae deletion strains, locus YHR094C, strain hxt1, active compounds read low 1 | S. cerevisiae deletion strains, locus YHR129C, strain ARP1, active compounds read low 1.02 | S. cerevisiae deletion strains, locus YHR200W, strain rpn10, active compounds read low 1.01 | S. cerevisiae deletion strains, locus YIL066C, strain RNR3, active compounds read low 1.01 | S. cerevisiae deletion strains, locus YIL073C, strain SPO22, active compounds read low 1.01 | S. cerevisiae deletion strains, locus YIL125W, strain kgd1, active compounds read low 1.01 | S. cerevisiae deletion strains, locus YIR030C, strain dcg1, active compounds read low 1.01 | S. cerevisiae deletion strains, locus YJL095W, strain BCK1, active compounds read low 1.06 and 1.02 | S. cerevisiae deletion strains, locus YJL134W, strain LCB3, active compounds read low 1.01 | S. cerevisiae deletion strains, locus YJL168C, strain set2, active compounds read low 1.01 | S. cerevisiae deletion strains, locus YJL187C, strain SWE1 (second series), active compounds read low 1.04 | S. cerevisiae deletion strains, locus YJR043C, strain POL32, active compounds read low 1.01 | S. cerevisiae deletion strains, locus YJR066W, strain TOR1, active compounds read low 0.974 | S. cerevisiae deletion strains, locus YKL009W, strain mrt4, active compounds read low 1.02 | S. cerevisiae deletion strains, locus YKL068W, active compounds read low 0.995 | S. cerevisiae deletion strains, locus YKL085W, strain MDH1 (second series), active compounds read low 0.993 | S. cerevisiae deletion strains, locus YKL085W, strain MDH1, active compounds read low 0.993 | S. cerevisiae deletion strains, locus YKL190W, strain CNB1, active compounds read low 1.01 | S. cerevisiae deletion strains, locus YKR001C, strain vps1, active compounds read low 1.01 | S. cerevisiae deletion strains, locus YLR039C, strain RIC1, active compounds read low 1.04 | S. cerevisiae deletion strains, locus YLR058C, strain SHM2, active compounds read low 1.02 | S. cerevisiae deletion strains, locus YLR102C, strain apc9, active compounds read low 1 | S. cerevisiae deletion strains, locus YLR113W, strain HOG1, active compounds read low 1.03 | S. cerevisiae deletion strains, locus YLR262C, strain YPT6, active compounds read low 1.06 | S. cerevisiae deletion strains, locus YLR268W, strain sec22, active compounds read low 1.04 | S. cerevisiae deletion strains, locus YLR330W, strain CHS5, active compounds read low 1.01 | S. cerevisiae deletion strains, locus YLR342W, strain FKS1 (second series), active compounds read low 1.01 | S. cerevisiae deletion strains, locus YLR371W, strain rom2, active compounds read low 1 | S. cerevisiae deletion strains, locus YLR418C, strain cdc73, active compounds read low 1.01 | S. cerevisiae deletion strains, locus YML016C, strain PPZ1, active compounds read low 1.01 | S. cerevisiae deletion strains, locus YML032C, strain rad52, active compounds read low 0.988 | S. cerevisiae deletion strains, locus YML124C, strain tub3, active compounds read low 0.996 | S. cerevisiae deletion strains, locus YMR078C, strain ctf18, active compounds read low 0.998 | S. cerevisiae deletion strains, locus YMR223W, strain ubp8, active compounds read low 1 | [13] 1.02 | [7] 1.04 | S. cerevisiae deletion strains, locus YNL067W, strain RPL9B, active compounds read low 1.04 | S. cerevisiae deletion strains, locus YNL183C, strain NPR1, active compounds read low 0.991 | S. cerevisiae deletion strains, locus YNL233W, strain BNI4, active compounds read low 1.05 | S. cerevisiae deletion strains, locus YNL250W, strain rad50, active compounds read low 1.02 | S. cerevisiae deletion strains, locus YNL271C, strain bni1, active compounds read low 1 | S. cerevisiae deletion strains, locus YNL298W, strain CLA4, active compounds read low 0.995 | S. cerevisiae deletion strains, locus YNL307C, strain MCK1, active compounds read low 1.01 | S. cerevisiae deletion strains, locus YNR052C, strain pop2, active compounds read low 0.996 | S. cerevisiae deletion strains, locus YOL147C, strain pex11, active compounds read low 0.998 | S. cerevisiae deletion strains, locus YOR061W, strain CKA2, active compounds read low 1.01 | S. cerevisiae deletion strains, locus YOR069W, strain VPS5, active compounds read low 1.01 | S. cerevisiae deletion strains, locus YOR136W, strain idh2, active compounds read low 1 | S. cerevisiae deletion strains, locus YOR144C, strain elg1, active compounds read low 0.987 | S. cerevisiae deletion strains, locus YOR184W, strain ser1, active compounds read low 0.999 | S. cerevisiae deletion strains, locus YOR231W, strain MKK1, active compounds read low 1.05 | S. cerevisiae deletion strains, locus YOR316C, strain cot1, active compounds read low 1 | [14] 1.03 | [12] 1 | S. cerevisiae deletion strains, locus YPL256C, strain CLN2, active compounds read low 1.06 | S. cerevisiae deletion strains, locus YPR119W, strain clb2, active compounds read low 1 | S. cerevisiae deletion strains, locus YPR141C, strain kar3, active compounds read low 1.01 | S. cerevisiae deletion strains, locus YPR163C, strain tif3, active compounds read low 1 | S. cerevisiae deletion strains, locus YPR167C, strain met16, active compounds read low 1.01 | S. cerevisiae deletion strains, strain wtn01, active compounds read low 1.04 | S. cerevisiae strains, strain wild type, active compounds read low 1.01
